Records with an inconclusive call do not appear. Values without a mark were called inactive. Active and inactive are the calls of the source. Calls come from the whole dose curve; as a rule, active = well fitted inhibition curve with a large enough effect; inconclusive = small, poorly fitted or top-dose-only effect, or effect the other way; inactive = flat fitted curve, though single readings scatter.
Test: Secondary Assay for General miRNAs Modulators and/or Inhibitors/Activators of miR-21: miR-30 Firefly Luciferase Assay
Settings: HeLa miR-30 FLuc reporter, luminescence, 48 h; series mostly up to 38.3 µM; activity change, negative = inhibition: at the top concentration
Source text: MLSCN Grant: 1 R21 NS059478-01 Assay Provider: Qihong Huang, The Wistar Institute NCGC Assay Overview: MicroRNAs (miRNAs) are endogenously encoded small (~20-25 nucleotides), nonprotein-coding RNAs that are involved in post-transcriptional repression of target messenger RNAs (mRNAs) (Le and Hannon, 2004). Estimated to be involved in the regulation of 30% of all protein-coding mRNAs (Filipowicz et al., 2008), miRNAs play a significant role in many biological processes including cellular differentiation and tissue development (Ghildiyal and Zamore, 2009). […] Compounds active in the miR-21 FLuc assay were clustered using Leadscope and active chemical series were prioritized based on chemical properties, potential for medicinal chemistry optimization, and SAR. Within each chemical series, representative compounds were re-acquired to test for activity in a secondary assay based on the quality of their CRC, efficacy, and potency. The secondary assay to determine if compounds active in the miR-21 FLuc assay were potentially specific for miR-21 and were not general modulators of the miRNA pathway was another cell-based FLuc reporter gene assay, this time targeting miR-30. Compounds found active in both the miR-21 FLuc and miR-30 FLuc assays are not considered miR-21 specific compounds, and may be general miRNA modulators.
NCGC Assay Protocol Summary: Reagents: HeLa cells stably expressing firefly luciferase (FLuc) under the control of a CMV promoter (upstream) and a miR-30 binding sequence directly downstream of the gene. These cells also stably express miR-30. Control compounds used were compound C3 (provided by collaborator), N6-phenyladenosine (MP Biomedicals, 0215379625), and DMSO. Assay Summary: 6uL of HeLa miR-30-FLuc cells in assay buffer (DMEM, Invitrogen #21063-029; 10% FBS, HyClone #SH30071.03) were dispensed at 1000cells/well (1.7 x 10^5 cells/mL) into Greiner solid-white TC-treated 1536-well plates using a Multidrop Combi (Thermo Fisher Scientific). Plates were incubated for one hour at 37 degree Celsius, 95% humidity, 5% CO2. These assay plates were then treated with 23nL of compound or DMSO using a Kalypsys pin tool, which allows for delivery of a 24-point titration of each compound to the assay plate, with a final compound concentration ranging from approximately 40uM to 5pM. Assay plates were then incubated for 48 hours. After incubation, plates were allowed to come to RT for one hour prior to delivery of 3uL of 3X luciferase detection reagent. After a 15 minute incubation to allow for cell lysis, luciferase activity was measured using a ViewLux CCD imager (PerkinElmer), with an average exposure time of 2-12 seconds. Keywords: NIH Roadmap, MLPCN, MLSMR, qHTS, miR-21, miR-30, microRNA, firefly luciferase, FLuc.

Row | Structure (SMILES) | Potency | activity change, negative = inhibition [%]
1 | Cc1cccc(-n2nnc(-c3nc(-c4cccs4)no3)c2N)c1 | 0.798 µM (active) | –
2 | Cc1cc(C)cc(NC(=O)CSc2nnc(-c3ccccc3C)o2)c1 | 11.3 µM (active) | –
3 | CCC(=O)n1nc(-c2cccnc2)nc1NCc1ccc(F)cc1 | – | 29.6
4 | Nc1c(-c2nc(-c3ccncc3)no2)nnn1CC(=O)Nc1ccccc1 | – | -3.22
5 | CCC(Oc1ccccc1F)C(=O)N1CCC(c2nc3ccccc3s2)CC1 (stereo not given) | – | 18.4
6 | O=C(CSc1nnc(-c2ccc(O)cc2)o1)Nc1ccccc1Br | 1.13 µM (active) | –
7 | Cc1cccc(OCc2nnc(SCC(=O)Nc3ccc(N4CCOCC4)cc3)o2)c1 | – | 10.4
8 | Cc1c(-c2nc(-c3ccc(C(F)(F)F)cc3)no2)n(C)oc1=O | 0.503 µM (active) | –
9 | O=C(Nc1nnc(S(=O)(=O)N2CCCC2)s1)c1ccc(F)cc1 | – | -22.3
10 | CCS(=O)(=O)n1nc(-c2ccccc2)nc1NCc1ccco1 | – | -29.2
11 | Cn1c(=O)[nH]c2cc(-c3noc(-c4ccc(F)cc4)n3)ccc21 | 2.52 µM (active) | –
12 | Cc1ccc(-c2nc(NCc3ccco3)n(S(C)(=O)=O)n2)cc1 | 11.3 µM (active) | –
13 | O=C(CSc1nnc(-c2ccc(Cl)cc2)o1)Nc1ccc(F)cc1 | 3.18 µM (active) | –
14 | Cc1ccc(-n2nnc(-c3nc(-c4cccs4)no3)c2N)cc1C | 2.52 µM (active) | –
15 | Nc1c(-c2nc(-c3cccs3)no2)nnn1-c1cccc(F)c1 | 0.283 µM (active) | –
16 | O=C(COc1ccccc1F)Nc1ccc(-c2nc3ccccc3s2)cc1 | 3.18 µM (active) | –
17 | CN(C)c1ccc(CNc2nc(-c3ccco3)nn2S(C)(=O)=O)cc1 | 2.83 µM (active) | –
18 | Cc1nnc(SCc2nc(N)nc(Nc3ccccc3)n2)s1 | 22.5 µM (active) | –
19 | O=C(CSc1nnc(-c2ccc(C(F)(F)F)cn2)o1)Nc1cccc(Cl)c1 | 2.83 µM (active) | –
20 | Clc1ccc(-n2ncc3c(NCc4ccccn4)ncnc32)cc1 | 12.6 µM (active) | –

Row | Structure (SMILES) | Potency | activity change, negative = inhibition [%]
21 | COc1cc(-c2nc3cnccn3c2Nc2ccc(C(C)C)cc2)ccc1O | 2.25 µM (active) | –
22 | CC(=O)Nc1nc2c(C)cc(NC(=O)C3CCCCC3)cc2s1 | 1.26 µM (active) | –
23 | Cc1cccc(-c2nnc(SCC(=O)Nc3ccc(C)c(C)c3)o2)c1 | 3.18 µM (active) | –
24 | CCc1ccc(-n2nnc(-c3nc(-c4cccs4)no3)c2N)cc1 | 1.42 µM (active) | –
25 | Cc1ccc(CNc2nc3nc(C)c(Cl)c(C)n3n2)cc1 | 6.34 µM (active) | –
26 | Cc1ccc(-c2nsc(SCC(=O)Nc3ccc4c(c3)OCO4)n2)cc1 | 11.3 µM (active) | –
27 | O=S(=O)(c1ccc(F)cc1)n1ccc(-c2cnc(-c3ccccc3)s2)n1 | 6.34 µM (active) | –
28 | COc1cccc(-n2nnc(-c3nc(-c4cccs4)no3)c2N)c1 | 0.634 µM (active) | –
29 | Cc1cccc(-c2nsc(SCC(=O)Nc3ccc4c(c3)OCO4)n2)c1 | 22.5 µM (active) | –
30 | Nc1c(C(=O)Nc2ccccc2Br)sc2nc(-c3cccs3)ccc12 | – | 9.39
31 | Cc1cccc(-n2nnc(-c3nc(-c4cccs4)no3)c2N)c1C | 0.159 µM (active) | –
32 | Cc1cc(C)n2c(SCc3ccccc3Cl)nnc2n1 | 14.2 µM (active) | –
33 | Cc1ccc(SCC(=O)Nc2ccc3oc(-c4ccc(F)cc4)nc3c2)cc1 | 11.3 µM (active) | –
34 | CCc1nonc1NC(=O)c1oc2ccc(C)cc2c1C | 4.49 µM (active) | –
35 | Cc1ccc(CNc2nc(-c3ccco3)nn2S(C)(=O)=O)cc1 | 2.83 µM (active) | –
36 | Cc1ccc2c(C)c(C(=O)N(C)C(C)c3ccncn3)oc2c1C (stereo not given) | 22.5 µM (active) | –
37 | CCCn1c(=O)c2sccc2n2c(CCCC(=O)Nc3ccc(Oc4ccc(Cl)cc4)cc3)nnc12 | – | 19.4
38 | NC(=O)c1ccccc1NC(=O)c1ccc(-c2ccc(Br)cc2)o1 | 1.13 µM (active) | –
39 | Cc1ccccc1Nc1nc(N)nc(CN(C)c2ccccc2)n1 | 12.6 µM (active) | –
40 | COc1ccc(CNc2n[nH]c(-c3ccco3)n2)cc1OC | – | -23.9
